According to ChEMBL document CHEMBL1961873, “Compounds: GSK PKIS; Assays: Nanosyn kinase panel” (2012):

Legend:
[1] = test system: Epidermal growth factor receptor (Homo sapiens), P00533 [T790M]; settings: at 1 µM
[2] = test system: Epidermal growth factor receptor (Homo sapiens), P00533 [L858R,T790M]; settings: at 0.1 µM
[3] = test system: Epidermal growth factor receptor (Homo sapiens), P00533 [L858R,T790M]; settings: at 1 µM
[4] = biological target: Ephrin type-A receptor 2 (Homo sapiens) (UniProt P29317); settings: at 0.1 µM
[5] = biological target: Ephrin type-A receptor 2 (Homo sapiens) (UniProt P29317); settings: at 1 µM
[6] = biological target: T1, Ephrin type-A receptor 3 (Homo sapiens) (UniProt P29320); settings: at 0.1 µM
T1 sequence (whole entry): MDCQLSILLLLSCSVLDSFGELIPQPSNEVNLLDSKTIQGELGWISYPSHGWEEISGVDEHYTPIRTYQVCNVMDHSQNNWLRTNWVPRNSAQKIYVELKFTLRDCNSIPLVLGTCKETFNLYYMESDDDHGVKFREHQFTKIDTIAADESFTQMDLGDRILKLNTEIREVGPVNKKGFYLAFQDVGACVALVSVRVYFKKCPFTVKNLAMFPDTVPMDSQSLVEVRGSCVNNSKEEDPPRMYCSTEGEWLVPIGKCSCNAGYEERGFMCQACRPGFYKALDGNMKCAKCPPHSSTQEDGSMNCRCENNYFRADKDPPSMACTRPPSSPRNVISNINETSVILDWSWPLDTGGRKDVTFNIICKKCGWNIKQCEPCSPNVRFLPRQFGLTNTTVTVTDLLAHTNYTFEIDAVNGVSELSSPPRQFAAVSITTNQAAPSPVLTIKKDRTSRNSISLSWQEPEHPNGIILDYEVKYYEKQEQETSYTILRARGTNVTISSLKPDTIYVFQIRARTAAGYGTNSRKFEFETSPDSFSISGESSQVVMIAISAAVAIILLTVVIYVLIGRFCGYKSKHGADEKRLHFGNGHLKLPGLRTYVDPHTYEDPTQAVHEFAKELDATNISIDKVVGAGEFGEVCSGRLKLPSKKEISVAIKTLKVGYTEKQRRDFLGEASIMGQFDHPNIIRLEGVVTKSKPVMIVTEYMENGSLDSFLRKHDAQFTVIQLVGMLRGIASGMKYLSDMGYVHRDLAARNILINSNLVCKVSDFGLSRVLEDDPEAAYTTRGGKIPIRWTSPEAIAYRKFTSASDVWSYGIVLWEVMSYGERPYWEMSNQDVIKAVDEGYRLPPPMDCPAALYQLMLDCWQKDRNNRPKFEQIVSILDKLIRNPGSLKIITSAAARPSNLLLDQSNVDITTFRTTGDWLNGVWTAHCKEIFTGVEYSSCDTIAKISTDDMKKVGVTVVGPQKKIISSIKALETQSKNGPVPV

[7] = biological target: T1, Ephrin type-A receptor 3 (Homo sapiens); settings: at 1 µM
[8] = biological target: Ephrin type-A receptor 4 (Homo sapiens) (UniProt P54764); settings: at 0.1 µM
[9] = biological target: Ephrin type-A receptor 4 (Homo sapiens) (UniProt P54764); settings: at 1 µM
[10] = biological target: T2, Ephrin type-B receptor 2 (Homo sapiens) (UniProt P29323); settings: at 0.1 µM;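 further: reported as mean inhibition of EPHB2, from the GSK PKIS dataset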
T2 sequence (whole entry): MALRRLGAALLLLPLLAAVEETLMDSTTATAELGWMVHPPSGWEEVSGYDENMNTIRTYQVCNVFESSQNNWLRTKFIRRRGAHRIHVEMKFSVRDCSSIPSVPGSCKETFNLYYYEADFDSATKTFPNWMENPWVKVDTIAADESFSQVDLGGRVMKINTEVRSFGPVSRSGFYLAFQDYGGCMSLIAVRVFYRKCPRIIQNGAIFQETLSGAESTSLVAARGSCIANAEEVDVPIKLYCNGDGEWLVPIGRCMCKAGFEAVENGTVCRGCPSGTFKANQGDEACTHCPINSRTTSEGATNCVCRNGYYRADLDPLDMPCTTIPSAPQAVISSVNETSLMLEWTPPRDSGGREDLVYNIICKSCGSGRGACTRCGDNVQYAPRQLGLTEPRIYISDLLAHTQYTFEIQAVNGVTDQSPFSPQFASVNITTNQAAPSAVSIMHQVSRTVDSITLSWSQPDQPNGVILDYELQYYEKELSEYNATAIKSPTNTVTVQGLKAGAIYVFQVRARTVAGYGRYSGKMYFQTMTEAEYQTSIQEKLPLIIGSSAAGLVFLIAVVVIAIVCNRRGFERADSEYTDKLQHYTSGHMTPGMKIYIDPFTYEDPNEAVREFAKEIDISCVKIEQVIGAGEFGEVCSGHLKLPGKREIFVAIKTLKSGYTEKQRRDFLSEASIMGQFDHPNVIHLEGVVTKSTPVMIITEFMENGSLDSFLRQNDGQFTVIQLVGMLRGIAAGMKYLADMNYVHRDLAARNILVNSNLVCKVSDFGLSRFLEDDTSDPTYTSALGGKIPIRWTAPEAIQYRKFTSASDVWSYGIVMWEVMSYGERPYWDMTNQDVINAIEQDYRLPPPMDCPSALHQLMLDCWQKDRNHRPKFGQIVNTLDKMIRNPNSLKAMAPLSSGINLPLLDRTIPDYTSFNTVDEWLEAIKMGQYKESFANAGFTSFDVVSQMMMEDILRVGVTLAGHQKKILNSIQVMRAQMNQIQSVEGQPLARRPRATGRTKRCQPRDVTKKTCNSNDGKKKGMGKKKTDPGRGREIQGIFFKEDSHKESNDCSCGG

Chain of Ephrin type-A receptor 2 (Homo sapiens) (P29317 whole entry): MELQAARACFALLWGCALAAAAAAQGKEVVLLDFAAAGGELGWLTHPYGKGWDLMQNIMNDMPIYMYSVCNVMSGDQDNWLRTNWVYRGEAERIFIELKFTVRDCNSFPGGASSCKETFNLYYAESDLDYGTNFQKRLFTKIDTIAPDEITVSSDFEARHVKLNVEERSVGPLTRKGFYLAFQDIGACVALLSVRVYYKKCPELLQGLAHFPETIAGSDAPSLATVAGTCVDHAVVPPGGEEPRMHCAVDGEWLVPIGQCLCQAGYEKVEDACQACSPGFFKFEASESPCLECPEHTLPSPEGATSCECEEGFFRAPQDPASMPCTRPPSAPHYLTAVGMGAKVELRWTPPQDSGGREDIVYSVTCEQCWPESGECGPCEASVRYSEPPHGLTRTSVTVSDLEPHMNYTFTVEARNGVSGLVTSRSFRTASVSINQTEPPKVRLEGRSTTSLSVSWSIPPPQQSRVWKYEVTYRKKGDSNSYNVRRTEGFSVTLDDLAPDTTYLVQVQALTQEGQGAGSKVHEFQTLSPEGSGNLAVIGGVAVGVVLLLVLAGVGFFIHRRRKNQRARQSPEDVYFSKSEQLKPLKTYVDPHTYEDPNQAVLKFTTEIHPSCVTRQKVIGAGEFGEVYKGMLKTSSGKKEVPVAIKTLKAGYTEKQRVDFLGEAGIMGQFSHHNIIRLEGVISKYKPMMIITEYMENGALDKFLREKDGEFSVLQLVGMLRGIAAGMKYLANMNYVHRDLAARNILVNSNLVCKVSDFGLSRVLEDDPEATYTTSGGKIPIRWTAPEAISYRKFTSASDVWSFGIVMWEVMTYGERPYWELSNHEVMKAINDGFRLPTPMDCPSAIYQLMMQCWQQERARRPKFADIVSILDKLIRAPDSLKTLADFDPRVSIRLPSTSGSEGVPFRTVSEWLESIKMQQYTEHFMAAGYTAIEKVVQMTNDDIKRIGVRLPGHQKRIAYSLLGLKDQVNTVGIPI
Chain of Epidermal growth factor receptor (Homo sapiens), P00533 [T790M] (P00533 whole entry T790M): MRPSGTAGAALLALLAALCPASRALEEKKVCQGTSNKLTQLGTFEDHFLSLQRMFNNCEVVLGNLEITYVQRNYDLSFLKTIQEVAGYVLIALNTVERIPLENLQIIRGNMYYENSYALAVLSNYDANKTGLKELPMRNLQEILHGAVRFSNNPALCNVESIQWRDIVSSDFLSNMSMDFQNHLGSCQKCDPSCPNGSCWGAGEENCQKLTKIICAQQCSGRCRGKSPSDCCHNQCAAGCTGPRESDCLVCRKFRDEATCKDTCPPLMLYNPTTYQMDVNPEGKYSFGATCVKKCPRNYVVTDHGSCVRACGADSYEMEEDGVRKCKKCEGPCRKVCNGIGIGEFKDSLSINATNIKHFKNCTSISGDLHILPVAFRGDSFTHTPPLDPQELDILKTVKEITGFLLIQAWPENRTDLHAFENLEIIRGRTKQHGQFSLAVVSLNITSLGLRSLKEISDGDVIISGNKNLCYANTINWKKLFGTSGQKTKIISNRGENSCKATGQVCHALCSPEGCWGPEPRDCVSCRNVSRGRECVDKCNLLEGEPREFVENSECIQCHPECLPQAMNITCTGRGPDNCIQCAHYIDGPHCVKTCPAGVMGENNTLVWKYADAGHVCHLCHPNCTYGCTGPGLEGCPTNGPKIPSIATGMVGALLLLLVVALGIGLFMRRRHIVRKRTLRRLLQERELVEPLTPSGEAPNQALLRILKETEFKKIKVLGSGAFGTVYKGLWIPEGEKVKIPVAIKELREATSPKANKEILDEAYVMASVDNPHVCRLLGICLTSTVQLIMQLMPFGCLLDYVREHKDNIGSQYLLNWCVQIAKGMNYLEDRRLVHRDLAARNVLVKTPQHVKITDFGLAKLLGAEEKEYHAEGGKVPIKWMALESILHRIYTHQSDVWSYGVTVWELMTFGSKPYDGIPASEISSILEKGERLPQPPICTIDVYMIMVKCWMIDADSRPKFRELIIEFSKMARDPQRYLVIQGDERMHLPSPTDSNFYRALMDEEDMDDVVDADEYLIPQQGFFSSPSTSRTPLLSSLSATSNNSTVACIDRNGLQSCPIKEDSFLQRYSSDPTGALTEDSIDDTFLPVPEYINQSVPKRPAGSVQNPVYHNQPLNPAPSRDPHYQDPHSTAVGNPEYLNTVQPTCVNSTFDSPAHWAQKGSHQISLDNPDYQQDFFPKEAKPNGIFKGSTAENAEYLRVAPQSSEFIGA
Chain of Ephrin type-A receptor 4 (Homo sapiens) (P54764 whole entry): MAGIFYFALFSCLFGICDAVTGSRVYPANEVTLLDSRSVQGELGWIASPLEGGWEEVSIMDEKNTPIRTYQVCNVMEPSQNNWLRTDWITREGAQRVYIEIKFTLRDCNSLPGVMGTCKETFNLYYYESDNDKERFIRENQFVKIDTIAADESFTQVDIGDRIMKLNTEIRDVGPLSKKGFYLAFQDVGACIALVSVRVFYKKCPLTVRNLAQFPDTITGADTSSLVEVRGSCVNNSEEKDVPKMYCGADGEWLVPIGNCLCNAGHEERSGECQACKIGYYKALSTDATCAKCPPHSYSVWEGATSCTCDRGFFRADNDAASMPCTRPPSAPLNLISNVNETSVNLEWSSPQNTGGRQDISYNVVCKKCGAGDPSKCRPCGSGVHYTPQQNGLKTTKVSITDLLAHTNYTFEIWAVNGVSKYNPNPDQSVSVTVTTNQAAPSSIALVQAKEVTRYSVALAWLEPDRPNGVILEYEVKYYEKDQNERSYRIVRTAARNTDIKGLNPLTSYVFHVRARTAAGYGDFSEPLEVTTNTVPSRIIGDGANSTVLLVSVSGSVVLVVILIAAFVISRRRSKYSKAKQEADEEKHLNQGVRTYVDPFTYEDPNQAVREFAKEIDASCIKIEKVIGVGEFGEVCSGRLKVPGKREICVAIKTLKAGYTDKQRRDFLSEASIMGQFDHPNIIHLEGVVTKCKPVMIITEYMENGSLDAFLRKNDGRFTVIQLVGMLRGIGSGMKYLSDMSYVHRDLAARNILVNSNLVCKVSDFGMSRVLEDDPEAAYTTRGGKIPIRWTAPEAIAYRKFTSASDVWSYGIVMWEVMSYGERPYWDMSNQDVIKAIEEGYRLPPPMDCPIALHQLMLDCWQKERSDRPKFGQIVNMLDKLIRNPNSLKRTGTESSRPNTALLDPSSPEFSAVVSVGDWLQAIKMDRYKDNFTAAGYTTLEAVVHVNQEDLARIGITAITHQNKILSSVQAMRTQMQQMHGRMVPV
Chain of Epidermal growth factor receptor (Homo sapiens), P00533 [L858R,T790M] (P00533 whole entry T790M/L858R, looked up): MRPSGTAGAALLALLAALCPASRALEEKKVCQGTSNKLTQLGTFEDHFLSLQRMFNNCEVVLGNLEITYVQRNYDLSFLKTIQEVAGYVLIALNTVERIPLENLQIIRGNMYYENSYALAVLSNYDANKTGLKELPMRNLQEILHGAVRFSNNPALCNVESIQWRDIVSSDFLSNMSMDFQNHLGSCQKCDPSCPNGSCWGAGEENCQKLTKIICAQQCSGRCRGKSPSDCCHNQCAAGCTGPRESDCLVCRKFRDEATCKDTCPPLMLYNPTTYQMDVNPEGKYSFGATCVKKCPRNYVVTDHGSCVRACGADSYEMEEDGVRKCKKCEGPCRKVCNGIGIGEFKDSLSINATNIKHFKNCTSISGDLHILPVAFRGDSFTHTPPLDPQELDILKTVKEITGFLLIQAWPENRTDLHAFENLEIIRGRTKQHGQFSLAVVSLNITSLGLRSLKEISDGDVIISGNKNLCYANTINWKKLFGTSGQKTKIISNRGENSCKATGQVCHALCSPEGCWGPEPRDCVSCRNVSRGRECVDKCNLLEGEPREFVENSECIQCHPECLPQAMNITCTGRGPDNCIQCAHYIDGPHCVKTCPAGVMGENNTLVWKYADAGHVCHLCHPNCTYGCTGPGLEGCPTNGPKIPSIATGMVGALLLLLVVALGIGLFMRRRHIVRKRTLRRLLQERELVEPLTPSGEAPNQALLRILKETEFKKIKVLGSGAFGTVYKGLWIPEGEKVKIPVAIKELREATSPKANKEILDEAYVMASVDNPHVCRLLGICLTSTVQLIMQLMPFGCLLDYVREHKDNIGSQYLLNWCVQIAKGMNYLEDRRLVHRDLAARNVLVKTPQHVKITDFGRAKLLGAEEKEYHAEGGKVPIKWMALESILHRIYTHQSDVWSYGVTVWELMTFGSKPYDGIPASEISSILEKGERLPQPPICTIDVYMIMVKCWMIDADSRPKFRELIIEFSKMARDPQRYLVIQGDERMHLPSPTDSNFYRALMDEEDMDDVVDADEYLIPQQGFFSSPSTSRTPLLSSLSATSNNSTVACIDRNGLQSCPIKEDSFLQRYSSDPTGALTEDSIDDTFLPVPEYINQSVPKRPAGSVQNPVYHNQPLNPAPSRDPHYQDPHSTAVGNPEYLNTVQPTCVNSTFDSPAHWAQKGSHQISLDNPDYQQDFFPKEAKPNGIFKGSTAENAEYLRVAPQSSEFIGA

Row | Compound | inhibition [1] [%] | inhibition [2] [%] | inhibition [3] [%] | inhibition [4] [%] | inhibition [5] [%] | inhibition [6] [%] | inhibition [7] [%] | inhibition [8] [%] | inhibition [9] [%] | inhibition [10] [%]
1 | COc1ccc2[nH]c3c4[nH]c5ccc(OC)cc5c4c4c(c3c2c1)C(=O)NC4=O | 17.9 | 9.7 | 53.1 | 2.52 | 0.85 | 5.78 | 6.32 | 10.1 | 22.6 | 10.7
2 | COc1cccc(-c2c[nH]c3c(N/N=C/c4ccncc4)ncnc23)c1 | 2.55 | 2.51 | 22.9 | 3.62 | 14.6 | 3.44 | 6.01 | 8.17 | 30.5 | 10.3
3 | CC(=O)Nc1cccc(C#Cc2cncnc2Nc2ccc(OCc3cccc(F)c3)c(Cl)c2)c1 | – | – | – | 4.33 | 2.42 | 4.65 | 3.23 | 8.19 | 0.69 | 6.52
4 | NS(=O)(=O)c1ccc(Nc2ncc(-c3ccccc3)o2)cc1 | 0.87 | 2.14 | 0.87 | 2.66 | 3.5 | 2.94 | 4.57 | 7.23 | 12 | 5.54
5 | CCN1CCC(CC(=O)Nc2n[nH]c3nnc(-c4cccc(F)c4F)cc23)CC1 | 3.4 | 1.92 | 1.26 | 0.75 | 1.02 | 3.31 | 2.84 | 5.3 | 7.67 | -4.82
6 | COC(=O)c1sc(-n2cnc3cc(OC)c(OC)cc32)cc1OCc1ccccc1C(F)(F)F | -0.3 | -1.64 | 1.53 | 2.23 | 3.86 | 4.53 | 3.54 | 9.09 | 4.17 | 6.43
7 | COc1cc(N2CCN(C(C)C)CC2)ccc1Nc1nc(Nc2ccc(F)cc2C(N)=O)c2cc[nH]c2n1 | 79.5 | 56.5 | 90.4 | 0.87 | -0.92 | 1.78 | 1.28 | 4.96 | 6.43 | 4.59
8 | CNC(=O)c1cncc(/C=C/c2ccccc2Cl)c1 | 5.34 | 1.14 | -0.51 | 3.31 | 2.6 | 1.03 | 1.99 | 3.99 | 15 | -0.8
9 | Nc1ncc(-c2cccc(S(N)(=O)=O)c2)c2scc(-c3ccc(F)c(Cl)c3)c12 | 5.52 | 1.23 | 3.47 | 41 | 89.7 | 27.4 | 68.6 | 54.9 | 92 | 67.8
10 | COc1cc2c(cc1Nc1nc(Nc3ccsc3C(N)=O)c3cc[nH]c3n1)N(C(=O)CN(C)C)CCC2(C)C | 70.8 | 51.9 | 84.7 | 1.53 | 0.81 | 4.65 | 4.34 | 7.86 | 6.49 | 6.01
11 | COc1ccc2c(-c3ccnc(Nc4cccc(OC(F)(F)F)c4)n3)cnn2n1 | 3.37 | 2.65 | 2.88 | 1.21 | 2.29 | 6.89 | 7.93 | 11.3 | 24.1 | 5.72
12 | Clc1ccc(-c2nn3ncccc3c2-c2ccnc(Nc3ccccc3)n2)cc1 | 14.4 | 9.72 | 53.3 | -1.33 | 2.12 | 1.69 | 7.97 | 3.45 | 23.3 | 8.11
13 | COc1cccc(-n2ncc3c(N/N=C/c4ccc(F)cc4)ncnc32)c1 | 3.89 | 1.74 | 1.29 | 4.28 | 5.62 | 4.05 | 4.06 | 7.96 | 15.7 | 5.53
14 | COc1ccc(CNC(=O)c2ccc(-c3cc(-c4nnc(C)o4)ccc3C)cc2)cc1 | 5.47 | 3.26 | 3.61 | 2.44 | 2.41 | 1.41 | 4.21 | 5.67 | 15.7 | 7.58
15 | c1cc(-c2cnn3nc(N4CCOCC4)ccc23)nc(NC2CC2)n1 | 0.49 | 1.11 | 1.53 | 2.12 | 0.18 | 5.23 | 5.8 | 10.2 | 10.9 | 10.2
16 | CCn1c(-c2nonc2N)nc2ccccc21 | -1.8 | 2 | -0.39 | -0.14 | 0.64 | 5.44 | 3.08 | 7.78 | 9.13 | 6.72
17 | c1ccc(-c2nc3n(c2-c2ccc4c(c2)OCO4)CCC3)nc1 | 0.6 | 1.92 | 1.45 | -2.56 | -2.85 | -0.11 | 1.96 | 4.05 | 2.75 | 1.03
